# Reference: PubChem BioAssay (NCATS)
# Results filed as inconclusive are left out. A call without a number means that no potency is given here. A number with no mark means an inactive call. The source made the active and inactive calls. Calls follow the shape of the dose curve; as a rule, active = well fitted curve in the direction sought with a large enough effect; inconclusive = small, poorly fitted or top-dose-only effect, or another doubt; inactive = no such curve, though single readings can be large; an effect the other way counts as inactive or inconclusive.
# What was measured:
# MCC-13 = test: qHTS assay to identify novel small-molecules to repurpose for Merkel cell carcinoma treatment (AID 1296009); conditions: MCC and control cell lines, CellTiter-Glo viability, 72 h; series mostly up to 46 µM; also: nearly all actives have a fitted effect of over 60% in size
# Outline: (§1)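 Luminescence from CellTiter-Glo, read 10 min after addition at room temperature, reported viability following a 72 hr, 37 degree celsius treatment with NPC or MIPE compounds in titration; values normalized to plate controls.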
# MCC-26 = test: as above; conditions: MCC and control cell lines, CellTiter-Glo viability, 72 h; series mostly up to 46 µM
# Outline: as §1
# MKL-1 = test: as above; conditions: MCC and control cell lines, CellTiter-Glo viability, 72 h; series mostly up to 46 µM
# Outline: as §1
# MKL-2 = test: as above; conditions: MCC and control cell lines, CellTiter-Glo viability, 72 h; series mostly up to 46 µM
# Outline: as §1
# C33A = test: Primary qHTS to identify gynecologic anti-cancer compounds using libraries of approved drugs and bioactive compounds (AID 1345084); conditions: Gynecologic cancer cell panel viability, ATPlite luminescence, 48 h; series mostly up to 57.5 µM; also: nearly all actives have a fitted effect of over 55% in size
# Outline: (§2)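 Cytotoxicity screen measuring ATP content by luciferase luminescence. Each compound is applied at five concentrations for 48 h at 37 C with 5% CO2.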
# CASKI = test: as above; conditions: Gynecologic cancer cell panel viability, ATPlite luminescence, 48 h; series mostly up to 57.5 µM
# Outline: as §2
# Es-2 = test: as above; conditions: Gynecologic cancer cell panel viability, ATPlite luminescence, 48 h; series mostly up to 57.5 µM
# Outline: as §2
# HeLa = test: as above; conditions: Gynecologic cancer cell panel viability, ATPlite luminescence, 48 h; series mostly up to 57.5 µM
# Outline: as §2
# Hek293T = test: as above; conditions: Gynecologic cancer cell panel viability, ATPlite luminescence, 48 h, control line for the selectivity index; series mostly up to 57.5 µM
# Outline: as §2
# JEG-3 = test: as above; conditions: Gynecologic cancer cell panel viability, ATPlite luminescence, 48 h; series mostly up to 57.5 µM
# Outline: as §2
# OV90 = test: as above; conditions: Gynecologic cancer cell panel viability, ATPlite luminescence, 48 h; series mostly up to 57.5 µM
# Outline: as §2
# PA-1 = test: as above; conditions: Gynecologic cancer cell panel viability, ATPlite luminescence, 48 h; series mostly up to 57.5 µM
# Outline: as §2
# Tov-21-G = test: as above; conditions: Gynecologic cancer cell panel viability, ATPlite luminescence, 48 h; series mostly up to 57.5 µM
# Outline: as §2
# Tov112D = test: as above; conditions: Gynecologic cancer cell panel viability, ATPlite luminescence, 48 h; series mostly up to 57.5 µM
# Outline: as §2
# [1] = Drug repurposing screens with cells derived from glioblastoma tumor samples (AID 1345199); conditions: GBM patient neurospheres viability, ATP luminescence, 48 h; also: nearly all actives have a fitted effect of over 40% in size; also: potency is read from the fitted curve at half-maximal effect
# Outline: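 Primary testing used CD133+ neurospheres from four GBM patients, seven concentrations, 48 h exposure and ATP-based viability; confirmation added three slower-growing patient lines.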
# UISO = test: qHTS assay to identify novel small-molecules to repurpose for Merkel cell carcinoma treatment (AID 1296009); conditions: MCC and control cell lines, CellTiter-Glo viability, 72 h; series mostly up to 46 µM; also: nearly all actives have a fitted effect of over 60% in size
# Outline: as §1
# CAOV3 = test: Primary qHTS to identify gynecologic anti-cancer compounds using libraries of approved drugs and bioactive compounds (AID 1345084); conditions: Gynecologic cancer cell panel viability, ATPlite luminescence, 48 h; series mostly up to 57.5 µM; also: nearly all actives have a fitted effect of over 55% in size
# Outline: as §2
# SKOV3 = test: as above; conditions: Gynecologic cancer cell panel viability, ATPlite luminescence, 48 h; series mostly up to 57.5 µM
# Outline: as §2
# WaGa = test: qHTS assay to identify novel small-molecules to repurpose for Merkel cell carcinoma treatment (AID 1296009); conditions: MCC and control cell lines, CellTiter-Glo viability, 72 h; series mostly up to 46 µM; also: nearly all actives have a fitted effect of over 60% in size
# Outline: as §1
# [2] = at 91.6 µM (top of the series), tumour line B
# [3] = at 91.6 µM (top of the series), tumour line D
# [4] = at 45.9 µM (top of the series), tumour line B
# [5] = at 45.9 µM (top of the series), tumour line D
# [6] = at 108 µM (top of the series), tumour line B
# [7] = at 108 µM (top of the series), tumour line D
structure (smiles),measurement,setting,value
CN(C)CCc1c[nH]c2cccc(O)c12,Potency,MCC-13,inactive
same,Potency,MCC-26,inactive
same,Potency,MKL-1,inactive
same,Potency,MKL-2,inactive
same,Potency,C33A,inactive
same,Potency,CASKI,inactive
same,Potency,Es-2,inactive
same,Potency,HeLa,inactive
same,Potency,Hek293T,inactive
same,Potency,JEG-3,inactive
same,Potency,OV90,inactive
same,Potency,PA-1,inactive
same,Potency,Tov-21-G,inactive
same,Potency,Tov112D,inactive
same,"activity, negative = cell killing",[1]; [2],-8.47%
same,"activity, negative = cell killing",[1]; [3],-23.4%
Cc1ncc2n1-c1ccc(Cl)cc1C(c1ccccc1F)=NC2,Potency,MCC-13,inactive
same,Potency,MCC-26,inactive
same,Potency,MKL-1,inactive
same,Potency,MKL-2,inactive
same,Potency,UISO,inactive
same,Potency,C33A,inactive
same,Potency,CAOV3,inactive
same,Potency,CASKI,inactive
same,Potency,Es-2,inactive
same,Potency,HeLa,inactive
same,Potency,Hek293T,inactive
same,Potency,JEG-3,inactive
same,Potency,PA-1,inactive
same,Potency,SKOV3,inactive
same,Potency,Tov-21-G,inactive
same,Potency,Tov112D,inactive
same,"activity, negative = cell killing",[1]; [4],-17.8%
same,"activity, negative = cell killing",[1]; [5],-1.25%
CCc1cc(OC)c(C[C@H](C)N)cc1OC,Potency,MCC-13,inactive
same,Potency,MCC-26,inactive
same,Potency,MKL-1,inactive
same,Potency,MKL-2,inactive
same,Potency,WaGa,inactive
same,Potency,C33A,inactive
same,Potency,CAOV3,inactive
same,Potency,CASKI,inactive
same,Potency,Es-2,inactive
same,Potency,HeLa,inactive
same,Potency,Hek293T,inactive
same,Potency,JEG-3,inactive
same,Potency,PA-1,inactive
same,Potency,SKOV3,inactive
same,Potency,Tov-21-G,inactive
same,Potency,Tov112D,inactive
same,"activity, negative = cell killing",[1]; [6],-24.5%
same,"activity, negative = cell killing",[1]; [7],-14.6%
same,Potency,[1]; tumour line A,31.6 µM (active)
CN1[C@@H]2CC[C@H]1CC(OC(=O)c1cc(Cl)cc(Cl)c1)C2 (stereo partly specified),Potency,MCC-13,inactive
same,Potency,MCC-26,inactive
same,Potency,MKL-1,inactive
same,Potency,MKL-2,inactive
same,Potency,UISO,inactive
same,Potency,WaGa,inactive
same,Potency,C33A,inactive
same,Potency,CASKI,inactive
same,Potency,Es-2,inactive
same,Potency,HeLa,inactive
same,Potency,JEG-3,inactive
same,Potency,SKOV3,inactive
same,Potency,Tov-21-G,inactive
same,Potency,Tov112D,inactive
CC(C)=C[C@@H]1[C@@H](C(=O)OCc2coc(Cc3ccccc3)c2)C1(C)C,Potency,MCC-13,inactive
same,Potency,MCC-26,inactive
same,Potency,MKL-1,inactive
same,Potency,MKL-2,inactive
same,Potency,UISO,inactive
same,Potency,C33A,inactive
same,Potency,CAOV3,inactive
same,Potency,CASKI,inactive
same,Potency,Es-2,inactive
same,Potency,HeLa,inactive
same,Potency,Hek293T,inactive
same,Potency,JEG-3,inactive
same,Potency,OV90,inactive
same,Potency,PA-1,inactive
same,Potency,SKOV3,inactive
same,Potency,Tov-21-G,inactive
same,Potency,Tov112D,inactive
same,"activity, negative = cell killing",[1]; [4],-21%
same,"activity, negative = cell killing",[1]; [5],-13.8%
O=C(N[C@H]1N=C(c2ccccc2F)c2cccc3c2N(CC3)C1=O)c1cc2ccccc2[nH]1,Potency,MCC-13,inactive
same,Potency,MCC-26,inactive
same,Potency,MKL-1,inactive
same,Potency,MKL-2,inactive
same,Potency,UISO,inactive
same,Potency,WaGa,inactive
same,Potency,CAOV3,inactive
same,Potency,CASKI,inactive
same,Potency,Es-2,inactive
same,Potency,HeLa,inactive
same,Potency,Hek293T,inactive
same,Potency,JEG-3,inactive
same,Potency,OV90,inactive
same,Potency,PA-1,inactive
same,Potency,Tov-21-G,inactive
same,Potency,Tov112D,inactive
same,"activity, negative = cell killing",[1]; [4],9.35%
Cc1cccc(Cc2cnc[nH]2)c1C,Potency,MCC-13,inactive
same,Potency,MCC-26,inactive
same,Potency,MKL-1,inactive
same,Potency,MKL-2,inactive
same,Potency,WaGa,inactive
same,Potency,C33A,inactive
same,Potency,CASKI,inactive
same,Potency,Es-2,inactive
same,Potency,HeLa,inactive
same,Potency,Hek293T,inactive
same,Potency,JEG-3,inactive
same,Potency,OV90,inactive
same,Potency,PA-1,inactive
same,Potency,SKOV3,inactive
same,Potency,Tov-21-G,inactive
same,Potency,Tov112D,inactive
same,"activity, negative = cell killing",[1]; [4],-15.8%
same,"activity, negative = cell killing",[1]; [5],-4.57%
same,Potency,[1]; tumour line A,35.5 µM (active)
O=C(O)CCCCCCNC1c2ccccc2CCc2ccccc21,Potency,MCC-13,inactive
same,Potency,MCC-26,inactive
same,Potency,MKL-1,inactive
same,Potency,MKL-2,inactive
same,Potency,WaGa,inactive
same,Potency,C33A,inactive
same,Potency,CAOV3,inactive
same,Potency,CASKI,inactive
same,Potency,Es-2,inactive
same,Potency,HeLa,inactive
same,Potency,Hek293T,inactive
same,Potency,JEG-3,inactive
same,Potency,OV90,inactive
same,Potency,PA-1,inactive
same,Potency,Tov-21-G,inactive
same,Potency,Tov112D,inactive
same,"activity, negative = cell killing",[1]; [4],2.2%
same,"activity, negative = cell killing",[1]; [5],-6.72%
CN1C2CCC(C)(C)C1CC(OC(=O)C(O)(c1cccs1)c1cccs1)C2 (stereo unspecified),Potency,MCC-13,inactive
same,Potency,MCC-26,inactive
same,Potency,MKL-1,inactive
same,Potency,MKL-2,inactive
same,Potency,UISO,inactive
same,Potency,WaGa,inactive
same,Potency,C33A,inactive
same,Potency,CASKI,inactive
same,Potency,Es-2,inactive
same,Potency,HeLa,inactive
same,Potency,Hek293T,inactive
same,Potency,JEG-3,inactive
same,Potency,PA-1,inactive
same,Potency,SKOV3,inactive
same,Potency,Tov-21-G,inactive
same,Potency,Tov112D,inactive
CC1N=C(N)OC1c1ccccc1 (stereo unspecified),Potency,MCC-13,inactive
same,Potency,MCC-26,inactive
same,Potency,MKL-1,inactive
same,Potency,MKL-2,inactive
same,Potency,UISO,inactive
same,Potency,C33A,inactive
same,Potency,CAOV3,inactive
same,Potency,CASKI,inactive
same,Potency,Es-2,inactive
same,Potency,HeLa,inactive
same,Potency,Hek293T,inactive
same,Potency,JEG-3,inactive
same,Potency,PA-1,inactive
same,Potency,Tov-21-G,inactive
same,Potency,Tov112D,inactive
same,"activity, negative = cell killing",[1]; [2],-8.97%
same,"activity, negative = cell killing",[1]; [3],-16.1%
same,Potency,[1]; tumour line A,50.1 µM (active)
C[C@@H]1CC[C@H]2[C@@H](C)C(=O)O[C@@H]3O[C@@]4(C)CC[C@@H]1[C@]32OO4,Potency,MCC-13,inactive
same,Potency,MCC-26,inactive
same,Potency,MKL-1,inactive
same,Potency,MKL-2,inactive
same,Potency,WaGa,inactive
same,Potency,C33A,inactive
same,Potency,CAOV3,inactive
same,Potency,CASKI,inactive
same,Potency,Es-2,inactive
same,Potency,HeLa,inactive
same,Potency,Hek293T,inactive
same,Potency,JEG-3,inactive
same,Potency,OV90,inactive
same,Potency,PA-1,inactive
same,Potency,SKOV3,inactive
same,Potency,Tov-21-G,inactive
same,Potency,Tov112D,inactive
same,"activity, negative = cell killing",[1]; [4],-29.6%
c1ccc2nc(N3CCNCC3)ccc2c1,Potency,MCC-13,inactive
same,Potency,MCC-26,inactive
same,Potency,MKL-1,inactive
same,Potency,MKL-2,inactive
same,Potency,UISO,inactive
same,Potency,WaGa,inactive
same,Potency,C33A,inactive
same,Potency,CASKI,inactive
same,Potency,Es-2,inactive
same,Potency,HeLa,inactive
same,Potency,Hek293T,inactive
same,Potency,JEG-3,inactive
same,Potency,PA-1,inactive
same,Potency,SKOV3,inactive
same,Potency,Tov-21-G,inactive
same,Potency,Tov112D,inactive
CCN(CC)C(C)C(=O)c1ccccc1 (stereo unspecified),Potency,MCC-13,inactive
same,Potency,MCC-26,inactive
same,Potency,MKL-1,inactive
same,Potency,MKL-2,inactive
same,Potency,UISO,inactive
same,Potency,WaGa,inactive
same,Potency,C33A,inactive
same,Potency,CASKI,inactive
same,Potency,Es-2,inactive
same,Potency,HeLa,inactive
same,Potency,Hek293T,inactive
same,Potency,JEG-3,inactive
same,Potency,OV90,inactive
same,Potency,PA-1,inactive
same,Potency,SKOV3,inactive
same,Potency,Tov-21-G,inactive
same,Potency,Tov112D,inactive
same,"activity, negative = cell killing",[1]; [4],-5.61%
same,"activity, negative = cell killing",[1]; [5],-24.9%
same,"activity, negative = cell killing","[1]; at 46 µM (top of the series), tumour line A",-22.4%
C[C@H](CN1CCOCC1)C(C(=O)N1CCCC1)(c1ccccc1)c1ccccc1,Potency,MCC-13,inactive
same,Potency,MCC-26,inactive
same,Potency,MKL-1,inactive
same,Potency,MKL-2,inactive
same,Potency,C33A,inactive
same,Potency,CAOV3,inactive
same,Potency,CASKI,inactive
same,Potency,Es-2,inactive
same,Potency,HeLa,inactive
same,Potency,Hek293T,inactive
same,Potency,JEG-3,inactive
same,Potency,PA-1,inactive
same,Potency,SKOV3,inactive
same,Potency,Tov-21-G,inactive
same,Potency,Tov112D,inactive
same,"activity, negative = cell killing",[1]; [6],-15.2%
same,"activity, negative = cell killing",[1]; [7],-29.8%
same,Potency,[1]; tumour line A,35.5 µM (active)
